S1P4 antag = blocks the human S1P4 receptor | AID 1510 | 220,000 compounds, 0.26% hits | S1P4-expressing cells, antagonist mode, reporter read-out | inhibition, % at 4.98 µM; in the data active = inhibition above about 29%;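 note: 0% = wells stimulated with agonist and 100% = vehicle wells without agonist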
Hsp70 activator = switches on Hsp70 transcription | HeLa Hsp70 promoter luciferase reporter, luminescence; scaled: vehicle 0, proteasome-inhibitor control 100% | activation, % at 10 µM | 200,000 compounds, 0.04% hits;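 active = activation above the mean across all tested compounds plus 3 SD, cutoff set per campaign, cut at about 5.5% in these data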;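 note: 100% = MG132 at 30 µM as the positive control and 0% = DMSO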
HSF1 activator = increases HSF-1 driven luciferase reporter signal; 300,000 compounds, 1.7% hits; NIH3T3-HGL HSF-1 luciferase reporter, MG132, 8 h; 100% = twice DMSO control signal; AID 504408; activation, % at 9 µM;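 active = mean replicate activation of at least 50% with a set share of replicates each reaching 50%; inconclusive = only one of those two conditions met; inactive = mean below 50% and too few replicates reaching it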;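 note: 0% = median of the neutral control wells and 100% = twice that signal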
HSF1 inh = HSF1 inhibition; activity change, negative = inhibition, % at 7.5 µM (by protocol); AID 2098; 300,000 compounds, 0.77% hits; NIH3T3-HGL HSE-luciferase, MG132-induced, luminescence 8 h; hits give low values;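 active = more than half of replicate wells show activity change below -50%, luminescence cut by over half; inconclusive = some wells, but at most half, below -50%; inactive = no replicate well below -50%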;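 note: luciferase reports HSF-1 transcriptional activity via heat shock element; 0% = median of DMSO wells and -100% = zero luminescence signal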
S1P4 ag = human S1P4 receptor agonism. O95977. S1P4-expressing cell line, agonist reporter assay. activation, % at 4.98 µM. 220,000 compounds, 0.35% hits. AID 1509; in the data active = activation above about 11%;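 note: 0% = DMSO vehicle and 100% = reference agonist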
S1P3 antag = antagonists of human S1P3 receptor; Q99500; CHO S1P3 NFAT-BLA reporter, FRET fluorescence, antagonist mode; inhibition, % at 4.98 µM; 170,000 compounds, 0.27% hits;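 active = inhibition above the plate cutoff, the mean inhibition of test wells on that plate plus 3 SD, cut at about 28% in these data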;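 note: cells challenged with S1P at its EC80 of 0.8 µM; blue over green emission ratio from cleaved BLA substrate after 4 h stimulation; 0% = S1P-stimulated wells and 100% = unstimulated DMSO-only wells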
Target sequence (Q99500 whole entry, looked up): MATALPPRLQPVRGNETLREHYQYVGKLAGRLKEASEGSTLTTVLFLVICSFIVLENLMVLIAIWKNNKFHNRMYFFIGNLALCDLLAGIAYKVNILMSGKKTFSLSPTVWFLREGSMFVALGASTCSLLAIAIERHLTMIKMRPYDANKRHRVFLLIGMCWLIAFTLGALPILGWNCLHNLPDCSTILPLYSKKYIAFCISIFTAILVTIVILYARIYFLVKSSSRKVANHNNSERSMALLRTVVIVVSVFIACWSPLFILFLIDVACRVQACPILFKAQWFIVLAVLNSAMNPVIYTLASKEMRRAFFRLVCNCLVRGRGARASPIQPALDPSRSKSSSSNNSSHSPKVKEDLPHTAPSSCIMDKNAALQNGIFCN
* marks the source's active call; other numbers are inactive results. Compounds with a hit are over-represented: about 2.9% of the library has one in this group of screens.

Screening CCc1ccc(-c2nc(CSCC(=O)NCc3ccco3)c(C)o2)cc1 returned S1P4 antag 1, Hsp70 activator 0, HSF1 activator -77, HSF1 inh -72*, S1P4 ag 1 and S1P3 antag -10.
Screening O=C(Nc1ccc(F)cc1)Nc1csc2ccccc12 returned S1P4 antag 16, HSF1 activator 61*, HSF1 inh 41, S1P4 ag 1 and S1P3 antag 24.
`Fc1ccc(N/N=C/C=C/c2ccccc2)c(F)c1` gave S1P4 antag 1, Hsp70 activator 0, HSF1 activator 23, HSF1 inh 23, S1P4 ag 1 and S1P3 antag 10.
Screening Cc1cccc(NC(=O)c2ccc3c(c2)C(=O)N(c2ccccc2C)C3=O)n1 returned HSF1 activator 1 and HSF1 inh -3.
CC1Cc2ccccc2N1C(=O)CO/N=C/c1ccc(OC(F)F)cc1 (stereo unspecified) was read as S1P4 antag -12, Hsp70 activator 0, HSF1 activator -90, HSF1 inh -88*, S1P4 ag 0 and S1P3 antag -2.
`Cc1ccccc1Cn1cc(S(=O)(=O)c2ccc(C(C)C)cc2)c(=O)c2cc3c(cc21)OCO3` gave HSF1 activator 78* and HSF1 inh 57.
`CCOC(=O)C1=C(CC)Nc2ccccc2N/C1=N\S(=O)(=O)c1cc(Br)ccc1Br` gave S1P4 antag -3, Hsp70 activator 0, HSF1 activator 22, HSF1 inh 4, S1P4 ag 0 and S1P3 antag 2.
For Cc1cc(-c2ccccc2C(=O)NC2CCCCC2)on1 the results were S1P4 antag -2, HSF1 activator 8, HSF1 inh -4, S1P4 ag 0 and S1P3 antag 16.
`O=C1c2ccccc2NC(c2ccccc2O)N1c1ccc(F)cc1` (stereo unspecified) gave HSF1 activator 37 and HSF1 inh 4.
Screening C/C(NC(=O)c1cccc(F)c1)=C1/C(=O)C[C@@H]2[C@H]1C2(C)C returned S1P4 antag 1, Hsp70 activator 0, HSF1 activator 40, HSF1 inh 38 and S1P4 ag -4.
`CCCCC(=O)Nc1nnn(CCC)n1` gave S1P4 antag -18, Hsp70 activator 0, HSF1 activator -3, HSF1 inh -7, S1P4 ag -1 and S1P3 antag -14.
O=C(c1ccc2oc(CCCc3ccccc3)nc2c1)N1CCCC1 was read as HSF1 activator 87* and HSF1 inh 46.
`C#CCSc1nnc(-c2ccc(OC)cc2)o1` gave S1P4 antag 1, Hsp70 activator 0, HSF1 activator 66*, HSF1 inh 37 and S1P4 ag 0.
`Cc1cc(C)n(-c2ccc(C(=O)OCC(=O)c3ccc(Br)s3)cc2)n1` gave S1P4 antag -24, Hsp70 activator -1, HSF1 activator -25, HSF1 inh -6, S1P4 ag 0 and S1P3 antag 5.
`O=c1ccc(=O)n(-c2ccccc2)[nH]1` gave S1P4 antag 3, HSF1 activator 15, HSF1 inh 3, S1P4 ag 1 and S1P3 antag -3.
For OCCC1CN(Cc2cccc3nccnc23)CCN1Cc1ccc(F)cc1 (stereo unspecified) the results were S1P4 antag 16, HSF1 activator 9, HSF1 inh -4, S1P4 ag 2 and S1P3 antag -6.
`COC(=O)c1ccc(-n2c(C)cc(C(=O)CSc3ccc(NC(C)=O)cc3)c2C)cc1` gave S1P4 antag -11, Hsp70 activator 0, HSF1 activator -1, HSF1 inh 0, S1P4 ag -1 and S1P3 antag 9.
`O=C(CSc1nnc(CNC(=O)c2cccs2)o1)Nc1ccc(Cl)cc1` gave HSF1 activator 3 and HSF1 inh -3.
`Cc1ccc(C(=O)O/N=C(\N)c2ccccc2)c(Cl)c1` gave S1P4 antag 2, HSF1 activator -83, HSF1 inh -81*, S1P4 ag 0 and S1P3 antag 13.
Screening Cc1n[nH]c(C)c1S(=O)(=O)N(CC(=O)N1CCc2ccccc21)c1ccc(C(C)C)cc1 returned S1P4 antag -13, Hsp70 activator 0, HSF1 activator 75*, HSF1 inh 62, S1P4 ag -2 and S1P3 antag 10.
CC1(C)Cc2nc(NCCN3CCOCC3)c(C#N)cc2CO1 was read as S1P4 antag -5, Hsp70 activator 0, HSF1 activator 103*, HSF1 inh 42 and S1P4 ag 2.
`COc1cc(/C=C(\C#N)c2nc3c(s2)CCCC3)ccc1O` gave S1P4 antag -11, Hsp70 activator 0, HSF1 activator 17, HSF1 inh -2 and S1P4 ag 0.
Screening Cc1nc(Nc2ccc(C(=O)O)cc2)sc1-c1ccccc1 returned S1P4 antag -13, Hsp70 activator 0, HSF1 activator 10, HSF1 inh -5, S1P4 ag 2 and S1P3 antag -10.
Screening O=[N+]([O-])c1ccccc1N/N=C/c1c[nH]c2ccccc12 returned S1P4 antag -35, Hsp70 activator 0, HSF1 activator 150*, HSF1 inh 98 and S1P4 ag 1.
Screening CC1CC(C)CN(CCCNC(=O)c2ccc3c(c2)N(Cc2ccccc2)C(=O)c2ccccc2S3=O)C1 (stereo unspecified) returned HSF1 activator -5 and HSF1 inh -3.
Screening CCCC1=Nc2cc(C(=O)NCCCN3CCN(C)CC3)ccc2Sc2ccccc21 returned HSF1 activator -62 and HSF1 inh -51*.
`COc1cccc(/C=C2\N=C(SC)SC2=O)c1OC` gave S1P4 antag -37, Hsp70 activator 0, HSF1 activator 56*, HSF1 inh 31, S1P4 ag 3 and S1P3 antag -15.
COc1ccc(/C=N/NC(=S)N[C@H]2CC3CCC2C3)cc1 (stereo partly specified) was read as S1P4 antag 18, HSF1 activator 40, HSF1 inh 17, S1P4 ag 0 and S1P3 antag -8.
CN(C)c1ccc(C(=S)Nc2ccccc2)cc1 was read as S1P4 antag 2, Hsp70 activator 0, HSF1 activator -85, HSF1 inh -82*, S1P4 ag 0 and S1P3 antag -4.
COc1ccc(OCc2cccc(C(=O)Nn3cc([N+](=O)[O-])cn3)c2)cc1 was read as S1P4 antag -1, Hsp70 activator 0, HSF1 activator -60, HSF1 inh -54* and S1P4 ag -1.
For CCOC(=O)C1=C(C)N=c2s/c(=C/c3cccc([N+](=O)[O-])c3O)c(=O)n2C1c1cc(OC)c(OC)c(OC)c1 (stereo unspecified) the results were HSF1 activator 58* and HSF1 inh 6.
Screening COC(=O)CNC(c1ccccc1)c1cc(Br)ccc1N (stereo unspecified) returned S1P4 antag -3, HSF1 activator 74*, HSF1 inh 24, S1P4 ag 2 and S1P3 antag -2.

Source: PubChem BioAssay
